Screening data as filed in PubChem BioAssay.
In the library only some 7.6% were active in any assay of this set; here they are far more common.
SW480 rerep – inducers of DNA re-replication in SW480 colon cancer cells. AID 624297. actives 1.8% (n = 340,000). Potency, µM (highest dose often 46.1 µM), without a hit: at the highest dose re-replication activation, hits mostly activators. SW480 DNA re-replication, Hoechst DNA content imaging, 48 h; also: potency is read from the fitted curve at half-maximal effect; % of control where 0% means no effect; nearly all actives have a fitted effect of over 55% in size
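First, 250 cells per well were seeded. Next, compound or vehicle (23 nL) was pinned in, plates sat 48 hr at 37 C. Finally Hoechst was added for 40 min before fluorescence scanning.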
KCNH2 3.1 block – inhibitors of human KCNH2 3.1 potassium channel isoform | U2OS KCNH2 3.1, thallium flux FluxOr; stronger effect = lower value | activity change, % (tested at about 1.8 µM) | actives 0.95% (n = 340,000);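 active = maximum activity change below -70%; inconclusive = maximum activity change from -70% to -50%; inactive = maximum activity change above -50%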;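 also: thallium influx rate constant from kinetic fluorescence after stimulation buffer; % is scaled to controls: 0 for no effect and ±100 for the full control effect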
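Thallium flux read-out: FluxOr dye with Red40 quencher in HBSS/HEPES, 45 min at RT. Rate constants from kinetic reads were normalized to positive and negative DMSO controls. Cells: U2OS virally expressing the 3.1 isoform.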
KB-3-1 tox – kills parental KB-3-1 adenocarcinoma cells | KB-3-1 viability, CellTiter-Glo ATP luminescence, 72 h | Potency, µM (doses to about 46.1 µM), usual class: cytotoxic | AID 1347075 | actives 1.4% (n = 400,000); also: potency is read from the fitted curve at half-maximal effect; % is scaled to controls: 0 for no effect and ±100 for the full control effect; nearly all actives have a fitted effect of over 60% in size
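Here the drug-naive KB-3-1 line serves as comparator for MDR sub-line selectivity; cells received compound titrations, 72 h at 37 °C, then CellTiter-Glo readout.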
MCF10A rereplic – inducers of DNA re-replication in MCF 10A breast cells. MCF 10A DNA re-replication, Hoechst nuclear intensity, 48 h. Potency, µM (titrated, usually from 46.1 µM), for the others: top-dose activity, positive = re-replication, actives largely listed as activators. actives 2.9% (n = 350,000); also: potency is read from the fitted curve at half-maximal effect; % of control where 0% means no effect; nearly all actives have a fitted effect of over 50% in size
KB-V1 MDR tox – KB-V1 MDR subline cytotoxicity; actives 3.4% (n = 400,000); KB-V1 MDR cells viability, CellTiter-Glo, 72 h; AID 1347076; Potency, µM (highest dose often 46.1 µM), most hits filed as cytotoxic; also: potency is read from the fitted curve at half-maximal effect; % is scaled to controls: 0 for no effect and ±100 for the full control effect; nearly all actives have a fitted effect of over 60% in size
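Potencies derive from concentration-effect curves fitted to normalized luminescence (CellTiter-Glo) of KB-V1 cells treated for 72 h at 37 degrees C in phenol-red-free DMEM containing 10% FBS.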
hERG WT inh – blocks the wildtype human KCNH2 potassium channel; Q12809; U2OS, BacMam KCNH2, thallium flux FluxOr; stronger effect = lower value; activity change, % at 1.84 µM; actives 0.37% (n = 340,000);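 active = maximum activity change below -70%; inconclusive = maximum activity change between -70% and -50%; inactive = maximum activity change above -50%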; also: % is scaled to controls: 0 for no effect and ±100 for the full control effect
Target sequence (Q12809 whole entry, looked up): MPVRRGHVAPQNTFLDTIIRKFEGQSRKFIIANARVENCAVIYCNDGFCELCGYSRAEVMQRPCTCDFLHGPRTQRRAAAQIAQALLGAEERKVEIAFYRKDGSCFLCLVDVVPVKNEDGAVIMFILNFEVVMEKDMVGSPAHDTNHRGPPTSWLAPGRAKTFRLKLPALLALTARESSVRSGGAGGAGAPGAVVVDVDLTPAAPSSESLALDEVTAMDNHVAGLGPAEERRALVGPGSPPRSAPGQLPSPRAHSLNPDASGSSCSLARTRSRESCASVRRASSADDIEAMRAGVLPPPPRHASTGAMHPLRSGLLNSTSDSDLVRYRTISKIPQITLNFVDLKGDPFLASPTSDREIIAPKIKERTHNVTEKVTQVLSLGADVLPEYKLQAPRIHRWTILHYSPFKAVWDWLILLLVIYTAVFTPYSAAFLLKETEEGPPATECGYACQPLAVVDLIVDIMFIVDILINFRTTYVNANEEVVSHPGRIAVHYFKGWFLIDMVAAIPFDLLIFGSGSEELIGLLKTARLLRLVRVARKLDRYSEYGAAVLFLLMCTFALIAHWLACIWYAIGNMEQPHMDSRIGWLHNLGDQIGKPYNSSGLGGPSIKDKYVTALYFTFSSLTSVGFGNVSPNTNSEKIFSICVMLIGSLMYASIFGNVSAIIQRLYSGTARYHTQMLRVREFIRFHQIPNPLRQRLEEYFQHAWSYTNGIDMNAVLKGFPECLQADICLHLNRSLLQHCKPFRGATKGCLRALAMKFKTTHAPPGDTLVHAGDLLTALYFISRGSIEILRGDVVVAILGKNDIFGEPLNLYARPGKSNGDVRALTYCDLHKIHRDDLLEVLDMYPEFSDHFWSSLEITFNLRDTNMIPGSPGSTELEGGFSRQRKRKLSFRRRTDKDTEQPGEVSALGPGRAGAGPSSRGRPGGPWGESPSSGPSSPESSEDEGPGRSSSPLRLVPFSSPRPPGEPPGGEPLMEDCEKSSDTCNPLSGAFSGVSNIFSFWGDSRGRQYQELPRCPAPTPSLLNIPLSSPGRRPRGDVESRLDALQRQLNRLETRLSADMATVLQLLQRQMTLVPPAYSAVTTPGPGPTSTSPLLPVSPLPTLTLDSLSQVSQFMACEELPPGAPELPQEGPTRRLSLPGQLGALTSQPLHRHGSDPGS
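U2OS cells were transduced with wild-type KCNH2 virus (2.03 x 10^8 / mL) for 4 h at room temperature, then cultured overnight at 37 C. Thallium flux was read with FluxOr dye. Rate constants were normalized to DMSO controls.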
Starred values were filed as active, the others as inactive; i = inactive; u = inconclusive; x = not tested or not shown; ! = not confirmed by another sample; [ ] = another dose, or the depositor's remark. Unless noted, calls follow the shape of the dose curve; as a rule, active = well fitted curve in the direction sought with a large enough effect; inconclusive = small, poorly fitted or top-dose-only effect, or another doubt; inactive = no such curve, though single readings can be large; an effect the other way counts as inactive or inconclusive.

SMILES	SW480 rerep	KCNH2 3.1 block	KB-3-1 tox	MCF10A rereplic	KB-V1 MDR tox	hERG WT inh
O=C(c1ccc(C(F)(F)F)cc1)C1CCCN(C2CCSCC2)C1 (stereo not given)	5.2µM*	-36	i	-2%	u	-38
O=C(NCCN1CCOCC1)c1ccc(Cl)nc1Cl	-7%	-3	i	13%	i	-14
CCC(C)C1NC(=O)C2CCCN2C(=O)C(CC(C)C)OC(=O)CCNC(=O)C(C)N(C)C(=O)C(C(C)C)N(C)C1=O (stereo not given)	12µM*	-21	4.6µM*	u	i	-5
CC(C)(O)/C=C/C(=O)[C@](C)(O)C1[C@H](O)C[C@@]2(C)C3CC=C4C(C[C@H](O)[C@@H](O)C4(C)C)[C@]3(C)C(=O)C[C@]12C (stereo not given in full)	u	-1	u	1.3µM*	i	0
CC(=O)C1C(N2CC2)CC2C3CCC4=CC(=O)CCC4(C)C3CCC21C (stereo not given)	u	5	u	16µM*	u	-5
CCc1ccc(OCC(=O)N2CCN(CCc3ccccn3)CC2)cc1	x	x	i	x	i	x
CCC(C)NC(=O)c1c(N)n(CC2CCCO2)c2nc3ccccc3nc12 (stereo not given)	18µM*	0	i	u	u	2
CCOc1c(P(=S)(N(C)C)N(C)C)c(C)nn1-c1ccccc1	-5%[9.22 µM]	0	i	5%	i	-15
Cc1ccc(-c2cc(-c3ccc(C)cc3)[n+](-c3ccc(C(=O)[O-])cc3)c(-c3ccc(C)cc3)c2)cc1	-3%	-2	i	u	i	6
O=C(c1ccc(Cl)cc1)C1CCCN(Cc2ccc3c(c2)OCCO3)C1 (stereo not given)	-15%	-17	i	u	i	1
CC(C)Nc1ccc(Nc2ccccc2)cc1	24µM*	-5	18µM*	u	i	-2
CC1CCN(c2ccccc2NC(=O)c2cc3ccccc3o2)CC1	13%	u	i	u	i	-8
CCN1C(=O)NC(=O)/C(=C\c2cn(CC(=O)N3CCCC3)c3ccccc23)C1=O	10%	-20	i	0%	i	-1
CC1(C)C(C=C(Cl)Cl)C1C(=O)OCc1cccc(Oc2ccccc2)c1 (stereo not given)	-48%	-7	i	0.0052µM*!	i	-7
COc1cc2occc2c2oc(=O)ccc12	u	7	i	0%	i	-1
CCCCn1c(NC(=O)c2ccc(Br)o2)c(C(=O)OCC)c2nc3ccccc3nc21	16µM*!	-1	i	18µM*!	i	-7
CCOC(=O)[C@]12Cc3ccccc3[C@H]1N(CCC(=O)OC)C(=O)c1cc(OC)ccc12	x	x	u	x	9.2µM*	x
CC(=O)OCC12CC(OC(=O)CC(C)C)C(C)=CC1OC1C(O)C(OC(C)=O)C2(C)C12CO2 (stereo not given)	u	-13	0.0092µM*	u	u	3
O=C1CC(CSc2ccc(Cl)cc2)=NN1	-7%	2	i	u	i	-9
C[C@]12CCC(=O)C=C1CC[C@@H]1[C@@H]2CC[C@@]2(C)[C@H]1CC[C@]2(C)O	-10%	-7	i	u	u	-1
COc1ccc(S(=O)(=O)N(C)C[C@H]2Oc3c(NC(=O)NC4CCCCC4)cccc3C(=O)N([C@H](C)CO)C[C@@H]2C)cc1	u	-3	i	11%	i	-1
Nc1c(C(=O)NCCN2CCOCC2)c2nc3ccccc3nc2n1Cc1ccccc1	23µM*	-16	i	15µM*	u	3
Cc1c(N=Nc2c(O)n(Cc3ccccc3)c(=O)[nH]c2=O)c(=O)n(-c2ccccc2)n1C	u	0	i	20%	3.7µM*	2
c1ccc(CCN2CCOCC2)cc1	x	x	i	x	i	x
C[N+]1([O-])[C@H]2CC[C@H]1CC(OC(=O)[C@@H](CO)c1ccccc1)C2 (stereo not given in full)	0%	x	x	6%	x	x
SMILES	SW480 rerep	KCNH2 3.1 block	KB-3-1 tox	MCF10A rereplic	KB-V1 MDR tox	hERG WT inh
CCC(=O)Nc1ccc(C(=O)NNC(=O)c2cc([N+](=O)[O-])cc([N+](=O)[O-])c2)cc1	-39%	-30	i	11%	i	-3
COc1ccccc1-n1c(/C=C/c2ccccc2)nc2ccccc2c1=O	x	x	i	x	i	x
O=C(CO)C(O)C(O)C(O)CO (stereo not given)	u	11	i	-9%	i	-5
CC/C=C/CC(=O)N[C@@H](c1ccccc1)[C@@H](O)C(=O)O[C@H]1C[C@@]2(O)[C@@H](OC(=O)c3ccccc3)C3[C@](C)(C(=O)[C@H](OC(C)=O)C(=C1C)C2(C)C)[C@@H](O)C[C@H]1OC[C@@]31OC(C)=O (stereo not given in full)	u	-5	0.58µM*	u	u	7
O=C(CCN1CCN(c2ccccc2)CC1)c1ccc(Br)cc1	141%	-22	i	u	i	3
COc1ccc(-c2noc(=O)n2Cc2cc(C)ccc2C)cc1	u	-24	u	16µM*	u	-7
O=C(COc1cccc(Cl)c1)N1CCN(CCc2ccncc2)CC1	x	x	i	x	i	x
COc1ccc(C[C@H]2NC[C@H](O)[C@H]2OC(C)=O)cc1	3%[1.84 µM]	6	0.33µM*	u	0.41µM*	0
CCCCn1c(O)c(C(CC)=NCCc2ccccc2)c(=O)[nH]c1=O	0%	3	i	6%	u	-8
CC[C@]1(c2cccc(O)c2)CCCCN(C)C1	-2%[20.6 µM]	x	x	-9%[20.6 µM]	x	x
